Assay results published in PubChem BioAssay (Tox21).
Results filed as inconclusive are left out. Calls of active or inactive are those of the source. Unless noted, calls come from the whole dose curve; as a rule, active = well fitted curve in the direction sought with a large enough effect in the repeat runs; inconclusive = weak or mixed curves; inactive = no such curve, though single readings can be large; an effect the other way counts as inactive or inconclusive. Residues, ends and D or L forms follow the SMILES beside them.

Columns and labels:
[1] = qHTS assay to identify small molecule agonists of the peroxisome proliferator-activated receptor delta (PPARd) signaling pathway - cell viability counter screen (AID 743211); note: nearly all actives have a fitted effect of over 55% in size
Procedure, shortened: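 Viability of GeneBLAzer PPARd UAS-bla HEK293H cells was assessed after 17 h compound incubation at 37C, using CellTiter-Glo reagent added after the reporter read and luminescence recorded 30 min later.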

[2] = biological target: Peroxisome proliferator-activated receptor delta (Homo sapiens) (UniProt Q03181); experiment: qHTS assay to identify small molecule agonists of the peroxisome proliferator-activated receptor delta (PPARd) signaling pathway (AID 743212; calls by dose curve;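 note: HEK293H cells with PPARd UAS beta-lactamase reporter GeneBLAzer system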)
Chain of Peroxisome proliferator-activated receptor delta (Homo sapiens) (Q03181 whole entry, looked up): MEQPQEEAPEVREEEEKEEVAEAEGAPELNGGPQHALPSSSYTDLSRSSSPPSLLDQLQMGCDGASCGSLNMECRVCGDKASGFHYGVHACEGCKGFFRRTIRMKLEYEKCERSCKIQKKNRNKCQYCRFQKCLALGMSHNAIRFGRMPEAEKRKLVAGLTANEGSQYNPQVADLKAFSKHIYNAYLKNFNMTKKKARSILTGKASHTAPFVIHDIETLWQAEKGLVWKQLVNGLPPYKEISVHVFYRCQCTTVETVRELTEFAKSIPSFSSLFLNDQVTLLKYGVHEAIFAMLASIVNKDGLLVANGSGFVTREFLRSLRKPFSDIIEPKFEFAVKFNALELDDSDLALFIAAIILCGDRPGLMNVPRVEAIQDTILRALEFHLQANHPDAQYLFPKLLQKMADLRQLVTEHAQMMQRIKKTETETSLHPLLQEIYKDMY
Procedure, shortened: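 Steps: seed PPARd-bla HEK293H cells; incubate 5 h, 37 C, 5% CO2; add compounds in DMSO; incubate, 37 C; add LiveBLAzer B/G FRET substrate; hold 2 h at room temperature; measure fluorescence.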

[3] = qHTS assay to identify small molecule antagonists of the peroxisome proliferator-activated receptor delta (PPARd) signaling pathway - cell viability counter screen (AID 743213); note: nearly all actives have a fitted effect of over 50% in size
Procedure, shortened: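 In this counter screen, HEK293H cells carrying a UAS-beta-lactamase reporter are co-treated with test compounds and 300 nM L165041 (final) for 17 h at 37 C; cell viability is quantified by CellTiter-Glo luminescence.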

[4] = biological target: Peroxisome proliferator-activated receptor delta (Homo sapiens) (UniProt Q03181); experiment: qHTS assay to identify small molecule antagonists of the peroxisome proliferator-activated receptor delta (PPARd) signaling pathway (AID 743215; active = well fitted inhibition curve with a large enough effect in the signal ratio in the repeat runs, not every such curve was filed as active; the % refers to the signal ratio;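 note: cells stimulated with agonist L165041 at 300 nM final during compound exposure; series mostly up to about 62 µM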)
Procedure, shortened: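 Plated HEK293H PPARd-bla cells rested 5 h at 37 C and 5% CO2. Compound, then agonist L165041 at 300 nM final, was added; 17 h at 37 C followed. Substrate loading, 2 h room temperature, fluorescence measured.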

[5] = biological target: Bile acid receptor (Homo sapiens) (UniProt Q96RI1); experiment: qHTS assay to identify small molecule antagonists of the farnesoid-X-receptor (FXR) signaling pathway (AID 743217; active = well fitted inhibition curve with a large enough effect in the signal ratio in the repeat runs, not every such curve was filed as active; the % refers to the signal ratio)
Chain of Bile acid receptor (Homo sapiens) (Q96RI1 whole entry, looked up): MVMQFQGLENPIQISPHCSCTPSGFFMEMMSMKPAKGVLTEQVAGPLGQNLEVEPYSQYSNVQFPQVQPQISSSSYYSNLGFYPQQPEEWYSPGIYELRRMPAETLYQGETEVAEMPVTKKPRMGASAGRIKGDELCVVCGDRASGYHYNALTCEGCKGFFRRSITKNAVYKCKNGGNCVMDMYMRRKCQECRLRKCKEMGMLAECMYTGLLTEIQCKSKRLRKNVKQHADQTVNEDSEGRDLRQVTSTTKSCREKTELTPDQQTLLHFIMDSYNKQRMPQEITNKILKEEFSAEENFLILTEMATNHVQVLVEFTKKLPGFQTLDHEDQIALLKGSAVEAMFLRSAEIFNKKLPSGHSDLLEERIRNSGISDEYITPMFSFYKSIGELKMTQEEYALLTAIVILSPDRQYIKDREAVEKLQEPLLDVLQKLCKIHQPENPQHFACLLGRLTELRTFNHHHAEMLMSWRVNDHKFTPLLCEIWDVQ
Procedure, shortened: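 Screen of the Tox21 10K library in quantitative HTS format using FXR-UAS-bla HEK 293T reporter cells. Agonist chenodeoxycholic acid, 50 uM final, added with compounds; 16 h incubation at 37 °C; beta-lactamase FRET fluorescence measured.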

[6] = qHTS assay to identify small molecule agonists of the farnesoid-X-receptor (FXR) signaling pathway - cell viability counter screen (AID 743218); note: nearly all actives have a fitted effect of over 45% in size
Procedure, shortened: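 Viability of FXR-bla HEK 293T cells is measured by ATP-based CellTiter-Glo luminescence following 16 h compound treatment at 37 C and a prior 2 h room-temperature beta-lactamase substrate step.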

[7] = biological target: Bile acid receptor (Homo sapiens) (UniProt Q96RI1); experiment: qHTS assay to identify small molecule agonists of the farnesoid-X-receptor (FXR) signaling pathway (AID 743220; active = well fitted activation curve with a large enough effect in the signal ratio in the repeat runs, not every such curve was filed as active; the % refers to the signal ratio)
Procedure, shortened: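 FXR-UAS-bla HEK 293T cells carrying a UAS-driven beta-lactamase reporter were plated for 5 h at 37C/5% CO2, then exposed to DMSO-dissolved Tox21 10K compounds for 16 h at 37C. A LiveBLAzer B/G FRET substrate was loaded for 2 h at room temperature before fluorescence reading.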

[8] = qHTS assay to identify small molecule antagonists of the farnesoid-X-receptor (FXR) signaling pathway - cell viability counter screen (AID 743221; active = well fitted cell-killing curve with a large enough effect in the repeat runs, not every such curve was filed as active; note: nearly all actives have a fitted effect of over 50% in size)
Procedure, shortened: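 Quantitative HTS of the Tox21 10K library run in parallel with the beta-lactamase reporter read. HEK 293T cells carrying a UAS-driven bla reporter got compound and 50 uM CDCA (final) for 16 h; ATP-based luminescence followed.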

[9] = biological target: Vitamin D3 receptor (Homo sapiens) (UniProt P11473); experiment: qHTS assay to identify small molecule agonists of the vitamin D receptor (VDR) signaling pathway (AID 743222; calls by dose curve)
Chain of Vitamin D3 receptor (Homo sapiens) (P11473 whole entry, looked up): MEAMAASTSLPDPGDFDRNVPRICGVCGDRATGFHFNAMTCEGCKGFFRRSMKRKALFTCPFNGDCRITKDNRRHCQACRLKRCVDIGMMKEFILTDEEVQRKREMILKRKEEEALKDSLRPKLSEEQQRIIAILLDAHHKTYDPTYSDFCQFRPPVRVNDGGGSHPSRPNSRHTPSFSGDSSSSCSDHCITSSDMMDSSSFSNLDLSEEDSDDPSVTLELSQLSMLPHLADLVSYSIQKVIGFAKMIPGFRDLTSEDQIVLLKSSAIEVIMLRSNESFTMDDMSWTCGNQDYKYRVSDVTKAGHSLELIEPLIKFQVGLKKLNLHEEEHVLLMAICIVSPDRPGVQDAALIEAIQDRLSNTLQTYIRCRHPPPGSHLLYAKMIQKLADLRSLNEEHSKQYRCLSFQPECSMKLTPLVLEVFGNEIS
Procedure, shortened: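 Fluorescence from cleaved LiveBLAzer B/G FRET substrate served as readout. VDR-bla cells had been treated 16 h at 37C with test compounds in DMSO, following a 4 h settling period, and substrate was loaded for 2 h at RT.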

[10] = biological target: Vitamin D3 receptor (Homo sapiens) (UniProt P11473); experiment: qHTS assay to identify small molecule antagonists of the vitamin D receptor (VDR) signaling pathway (AID 743223; active = well fitted inhibition curve with a large enough effect in the signal ratio in the repeat runs, not every such curve was filed as active; the % refers to the signal ratio)
Procedure, shortened: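 Fluorescence from LiveBLAzer B/G FRET substrate, read after 2 h at room temperature, reflects beta-lactamase reporter activity in VDR-bla cells treated 16 h at 37C with compounds and agonist 1alpha,25-dihydroxyvitamin D3 (3 nM final).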

[11] = qHTS assay to identify small molecule antagonists of the vitamin D receptor (VDR) signaling pathway - cell viability counter screen (AID 743225); note: nearly all actives have a fitted effect of over 50% in size
Procedure, shortened: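 Cells (VDR-UAS-bla HEK 293T) are plated, rested 4 h at 37C, dosed with compound and 3 nM final 1-alpha,25-dihydroxy vitamin D3, and incubated 16 h. Viability is taken from CellTiter-Glo luminescence in the reporter wells.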

[12] = qHTS assay to identify small molecule agonists of the NFkB signaling pathway (AID 1159509; active = well fitted curve in the direction sought with a large enough effect in the signal ratio in the repeat runs, not every such curve was filed as active; the % refers to the signal ratio; note: series mostly up to about 61 µM)
Procedure, shortened: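 Readout: FRET fluorescence, 405 nm excitation, 460/530 nm emission; beta-lactamase expression disrupts FRET. Cells: ME-180 stably carrying NF-kB-driven bla reporter. Compound exposure 5 hr, 37 C, 5% CO2.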

[13] = qHTS assay to identify small molecule agonists of the NFkB signaling pathway - cell viability counter screen (AID 1159515; calls by dose curve; note: series mostly up to about 61 µM; nearly all actives have a fitted effect of over 55% in size)
Procedure, shortened: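 Parallel cytotoxicity counter screen in ME-180 cells carrying an NFkB-response-element beta-lactamase reporter, 2,000 cells/well. Compound exposure lasted 5 hr at 37 C, 5% CO2. Cell viability was quantified by CellTiter-Glo luminescence.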

[14] = qHTS assay to identify small molecule agonists of the endoplasmic reticulum stress response signaling pathway (AID 1159516; active = well fitted activation curve with a large enough effect in the signal ratio in the repeat runs, not every such curve was filed as active; the % refers to the signal ratio)
Procedure, shortened: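 Using a HeLa line with an ESRE-driven beta-lactamase gene, agonist activity was measured by FRET substrate fluorescence (460 and 530 nm emission) after cells were treated with compounds for 5 hr at 37 C and 5% CO2.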

[15] = qHTS assay to identify small molecule agonists of the endoplasmic reticulum stress response signaling pathway - cell viability counter screen (AID 1159517; calls by dose curve;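 note: HeLa cells carrying an ER stress response element beta-lactamase reporter; series mostly up to about 61 µM; nearly all actives have a fitted effect of over 50% in size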)
Procedure, shortened: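 After overnight attachment, ESRE-bla HeLa cells were treated with Tox21 library compounds for 5 hr. CellTiter-Glo luminescence, read 30 min post-addition at room temperature, reported viability.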

[16] = qHTS assay to identify small molecule antagonists of the retinoid-related orphan receptor gamma (ROR-gamma) signaling pathway - cell viability counter screen (AID 1159520); note: nearly all actives have a fitted effect of over 50% in size
Procedure, shortened: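 Cytotoxicity was read from cellular ATP (CellTiter-Glo luminescence) after 16 hr at 37 C with 1 uM doxycycline induction. The inducer was added 2 hr after compound transfer to Tet-on ROR gamma CHO cells.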

[17] = biological target: Nuclear receptor ROR-gamma (Homo sapiens) (UniProt P51449); experiment: qHTS assay to identify small molecule antagonists of the retinoid-related orphan receptor gamma (ROR-gamma) signaling pathway (AID 1159521)
Procedure, shortened: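 RORγ antagonism is scored from reduced reporter luminescence in Tet-on CHO cells. Induction used 1 uM final doxycycline hyclate for 16 h at 37 C, following a 2 h compound exposure.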

[18] = qHTS assay to identify small molecule agonists of the AP-1 signaling pathway - cell viability counter screen (AID 1159525; calls by dose curve; note: nearly all actives have a fitted effect of over 55% in size)
Procedure, shortened: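 Intracellular ATP by Cell Titer Glo luminescence (30 min, RT) in the same ME-180 AP-1-bla wells after the 5 h compound exposure at 37 °C. Normalised to tetra n-octyl ammonium bromide and DMSO controls.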

[19] = qHTS assay to identify small molecule agonists of the AP-1 signaling pathway (AID 1159526; calls by dose curve)
[20] = qHTS assay to identify small molecule agonists of the vitamin D receptor (VDR) signaling pathway - cell viability counter screen (AID 743224)
Procedure, shortened: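 Compounds were pin-transferred onto VDR-bla cells plated 4 h earlier; following 16 h incubation at 37C, cell viability was quantified by CellTiter-Glo luminescence after 30 min at room temperature.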

Measured: Potency

Nc1ccc(O)c(C(=O)O)c1
not listed: [20]
inactive: all other assays above

CC(O)CN(CCN(CC(C)O)CC(C)O)CC(C)O (stereo not drawn)
not listed: [20]
inactive: all other assays above

O=C(O)c1[nH]n(-c2ccc(S(=O)(=O)O)cc2)c(=O)c1N=Nc1ccc(S(=O)(=O)O)cc1
inactive: all assays above

COC(=O)[C@H](Cc1ccccc1)NC(=O)[C@@H](N)CC(=O)O (H-Asp-Phe-OMe)
not listed: [9] | [10] | [20]
inactive: all other assays above

CC(C)[C@@H]1CC[C@@H](C)C[C@H]1O
inactive: all assays above

CCC1(c2ccccc2)C(=O)NCNC1=O
not listed: [2] | [4]
inactive: all other assays above

CCCCCCCCCCCCCCCC(=O)O
not listed: [2] | [4] | [5] | [7] | [17] | [20]
inactive: all other assays above

NC(=O)c1ccccc1O
not listed: [13] | [20]
inactive: all other assays above

O=S(=O)(O)NC1CCCCC1
not listed: [2] | [4] | [5] | [7] | [17] | [20]
inactive: all other assays above

C1N2CN3CN1CN(C2)C3
not listed: [13] | [20]
inactive: all other assays above

Cc1ccc(O)cc1
inactive: all assays above

O=S(=O)(O)c1ccc2cc(O)ccc2c1
not listed: [2] | [4] | [5] | [7] | [17] | [20]
inactive: all other assays above

COc1ccc2[nH]cc(CCNC(C)=O)c2c1
not listed: [20]
inactive: all other assays above

CC(O)CO (stereo not drawn)
not listed: [5] | [7]
inactive: all other assays above

O=C1CN(/N=C/c2ccc([N+](=O)[O-])o2)C(=O)N1
not listed: [4] | [5] | [7] | [17]
inactive: all other assays above

O=C(O)c1cccnc1
not listed: [2] | [4] | [5] | [7] | [9] | [10]
inactive: all other assays above
